# Measured values taken from PubChem BioAssay (NCATS).
# Records with an inconclusive call do not appear. A call without a number means that no potency is given here. Calls of active or inactive are those of the source. Calls come from the whole dose curve; as a rule, active = well fitted inhibition curve with a large enough effect; inconclusive = small, poorly fitted or top-dose-only effect; inactive = flat fitted curve, though single readings scatter.
# Test system: CP211
# Test: qHTS profiling for inhibitors of Plasmodium falciparum proliferation (AID 504749); note: nearly all actives have a fitted effect of over 60% in size
# Conditions: P. falciparum in erythrocytes, SYBR Green DNA, 72 h; series mostly up to 28.7 µM
# Summary of the method: (§1)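 SYBR Green fluorescence (ex 485 nm, em 535 nm) reports parasite DNA after 72 h compound exposure of infected red cells at 0.3% parasitemia, 2.5% hematocrit; signal normalized to 0.29 uM artemisinin and vehicle wells.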
# Potency is the fitted concentration of half-maximal effect.
row,Structure (SMILES),Potency
1,CCCCCCCCCCCCCCCCOP(=O)([O-])OCC[N+](C)(C)C,inactive
2,O=C1OC(c2ccc(O)cc2)(c2ccc(O)cc2)c2ccccc21,inactive
3,Oc1ccc(Cl)cc1Sc1cc(Cl)ccc1O,inactive
4,CN(C(=O)CN(CCO)CC(=O)N(C)C(C)(C)Cc1ccccc1)C(C)(C)Cc1ccccc1,inactive
5,c1ccc(OCc2ccc(CCCN3CCOCC3)cc2)cc1,inactive
6,NC(CS)C(=O)O (configuration not stated),inactive
7,N[C@H](Cc1c[nH]c2ccccc12)C(=O)O,inactive
8,c1ccc(-c2ccc(C(c3ccccc3)n3ccnc3)cc2)cc1 (configuration not stated),19 µM (active)
9,CC(C)NC[C@@H](O)COc1cccc2ccccc12,inactive
10,CCOC(=O)/C=C(C)/C=C/C=C(C)/C=C/c1c(C)cc(OC)c(C)c1C,inactive
11,O=C(CCCN1CCC(O)(c2ccc(Br)cc2)CC1)c1ccc(F)cc1,inactive
12,CN1CCN(CCCN2c3ccccc3Sc3ccc(S(=O)(=O)N(C)C)cc32)CC1,inactive
13,CCOC(=O)COc1ccc2c(C)c(CCN(CC)CC)c(=O)oc2c1Cl,inactive
14,OC(CCN1CCCCC1)(c1ccccc1)c1ccccc1,inactive
15,CCN1CCCC1=O,inactive
16,Cc1cccc(C)c1NC(=O)CN1CCN(CCCC(c2ccc(F)cc2)c2ccc(F)cc2)CC1,inactive
17,CCCCc1nc(Cl)c(CO)n1Cc1ccc(-c2ccccc2-c2nn[nH]n2)cc1,6.75 µM (active)
18,Cc1ccc(C(=O)C(C)CN2CCCCC2)cc1 (configuration not stated),inactive
19,CCN1CCC[C@H]1CNC(=O)c1c(OC)ccc(Br)c1OC,inactive
20,CCCCCCCCCCCCCCNCCO,inactive
21,Cc1ccc(O)c2ncccc12,inactive

# Test system: CP215
# Test: as above
# Conditions: P. falciparum in erythrocytes, SYBR Green DNA, 72 h; series mostly up to 28.7 µM
# Summary of the method: as §1
row,Structure (SMILES),Potency
1,CC(=O)N/N=C/c1ccc([N+](=O)[O-])o1,inactive
2,CCCCCCCCCCCCCCCCOP(=O)([O-])OCC[N+](C)(C)C,inactive
3,O=C1OC(c2ccc(O)cc2)(c2ccc(O)cc2)c2ccccc21,inactive
4,CN(C(=O)CN(CCO)CC(=O)N(C)C(C)(C)Cc1ccccc1)C(C)(C)Cc1ccccc1,inactive
5,c1ccc(OCc2ccc(CCCN3CCOCC3)cc2)cc1,inactive
6,N[C@H](Cc1c[nH]c2ccccc12)C(=O)O,inactive
7,c1ccc(-c2ccc(C(c3ccccc3)n3ccnc3)cc2)cc1 (configuration not stated),15.1 µM (active)
8,CCOC(=O)/C=C(C)/C=C/C=C(C)/C=C/c1c(C)cc(OC)c(C)c1C,inactive
9,CCOC(=O)COc1ccc2c(C)c(CCN(CC)CC)c(=O)oc2c1Cl,inactive
10,CCCCCCCCCCOCC(O)CN (configuration not stated),inactive
11,CCN1CCCC1=O,inactive
12,Cc1cccc(C)c1NC(=O)CN1CCN(CCCC(c2ccc(F)cc2)c2ccc(F)cc2)CC1,inactive
13,CCN(CC)CCOc1ccc(C(O)(Cc2ccc(Cl)cc2)c2ccc(C)cc2)cc1 (configuration not stated),13.5 µM (active)
14,Cc1ccc(C(=O)C(C)CN2CCCCC2)cc1 (configuration not stated),inactive
15,CCN1CCC[C@H]1CNC(=O)c1c(OC)ccc(Br)c1OC,inactive
16,Cc1ccc(O)c2ncccc12,inactive

# Test system: CP217
# Test: as above
# Conditions: P. falciparum in erythrocytes, SYBR Green DNA, 72 h; series mostly up to 28.7 µM
# Summary of the method: as §1
row,Structure (SMILES),Potency
1,CCCCCCCCCCCCCCCCOP(=O)([O-])OCC[N+](C)(C)C,inactive
2,O=C1OC(c2ccc(O)cc2)(c2ccc(O)cc2)c2ccccc21,inactive
3,O=C(N/N=C/c1ccccc1O)c1ccncc1,8.91 µM (active)
4,c1ccc(OCc2ccc(CCCN3CCOCC3)cc2)cc1,inactive
5,C=C(CC)C(=O)c1ccc(OCC(=O)O)c(Cl)c1Cl,inactive
6,N[C@H](Cc1c[nH]c2ccccc12)C(=O)O,inactive
7,c1ccc(-c2ccc(C(c3ccccc3)n3ccnc3)cc2)cc1 (configuration not stated),8.91 µM (active)
8,CN1CCN(CCCN2c3ccccc3Sc3ccc(S(=O)(=O)N(C)C)cc32)CC1,3.98 µM (active)
9,CCOC(=O)COc1ccc2c(C)c(CCN(CC)CC)c(=O)oc2c1Cl,inactive
10,CCN1CCCC1=O,inactive
11,CCCCc1nc(Cl)c(CO)n1Cc1ccc(-c2ccccc2-c2nn[nH]n2)cc1,12.6 µM (active)
12,Cc1ccc(C(=O)C(C)CN2CCCCC2)cc1 (configuration not stated),inactive
13,CCN1CCC[C@H]1CNC(=O)c1c(OC)ccc(Br)c1OC,inactive
14,CCCCCCCCCCCCCCNCCO,inactive
15,Cc1ccc(O)c2ncccc12,inactive

# Test system: CP237
# Test: as above
# Conditions: P. falciparum in erythrocytes, SYBR Green DNA, 72 h; series mostly up to 28.7 µM
# Summary of the method: as §1
row,Structure (SMILES),Potency
1,CCCCCCCCCCCCCCCCOP(=O)([O-])OCC[N+](C)(C)C,inactive
2,O=C1OC(c2ccc(O)cc2)(c2ccc(O)cc2)c2ccccc21,inactive
3,Oc1ccc(Cl)cc1Sc1cc(Cl)ccc1O,inactive
4,c1ccc(CNCCNCc2ccccc2)cc1,3.16 µM (active)
5,c1ccc(OCc2ccc(CCCN3CCOCC3)cc2)cc1,inactive
6,N[C@H](Cc1c[nH]c2ccccc12)C(=O)O,inactive
7,c1ccc(-c2ccc(C(c3ccccc3)n3ccnc3)cc2)cc1 (configuration not stated),8.91 µM (active)
8,CC(C)NC[C@@H](O)COc1cccc2ccccc12,5.01 µM (active)
9,CCOC(=O)/C=C(C)/C=C/C=C(C)/C=C/c1c(C)cc(OC)c(C)c1C,inactive
10,CN(C)C(=S)SC(=S)N(C)C,10 µM (active)
11,CN1CCN(CCCN2c3ccccc3Sc3ccc(S(=O)(=O)N(C)C)cc32)CC1,3.98 µM (active)
12,CCOC(=O)COc1ccc2c(C)c(CCN(CC)CC)c(=O)oc2c1Cl,inactive
13,OC(CCN1CCCCC1)(c1ccccc1)c1ccccc1,4.47 µM (active)
14,CCN1CCCC1=O,inactive
15,C[C@@H]1CN(CCCn2c3ccccc3c3ccccc32)C[C@H](C)N1,11.2 µM (active)
16,CCCCc1nc(Cl)c(CO)n1Cc1ccc(-c2ccccc2-c2nn[nH]n2)cc1,inactive
17,CCN(CC)CCOc1ccc(C(O)(Cc2ccc(Cl)cc2)c2ccc(C)cc2)cc1 (configuration not stated),7.94 µM (active)
18,Cc1ccc(C(=O)C(C)CN2CCCCC2)cc1 (configuration not stated),inactive
19,CCCCCCCCCCCCCCNCCO,4.47 µM (active)
20,Cc1ccc(O)c2ncccc12,inactive
